For 14 compounds, growth results are on record in PubChem BioAssay (NCI).

Some test systems named below: T-47D breast; BT-549 breast; MDA-MB-435 melanoma; SW-620 colon; MCF7 breast; HCT-116 colon; HCC-2998 colon; KM12 colon.
Experiment in all cases: NCI-60 one-dose screen, 48 h (100 = growth as untreated, 0 = no growth, -100 = all killed)
Conditions in all cases: 10 µM unless noted

Compounds without any hit were thinned out: in the full panel of roughly 83,000, 20% have a hit.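 48-hour exposure, single concentration, 96-well plates; percent growth endpoint where 0 means no net growth. Active: below 10.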 Unmarked numbers belong to inactive results. The source made the active and inactive calls.

Consider `N=C(N)c1ccc(-c2ccc(-c3cncc4ccccc34)s2)s1`, for which the growth is -58.3% (active) with T-47D breast; 36.9% in the test on BT-549 breast; -91.2% (active) with MDA-MB-435 melanoma; -68.4% (active) in the test on SW-620 colon; -68.7% (active) with MCF7 breast; -84.4% (active) in the test with HCT-116 colon. Further, the growth with HCC-2998 colon was -78.3% (active); in the test with KM12 colon, -78.8% (active).

Consider `Cc1ccccc1NC(=O)N/C(N)=N/c1nc(-c2cccc([N+](=O)[O-])c2)cs1`, for which the growth with T-47D breast was 35.7%; with BT-549 breast it was 51%; with MDA-MB-435 melanoma, -19.7% (active); in the test on SW-620 colon, 31.1%; with MCF7 breast it was 22.4%; in the test on HCT-116 colon, 20.6%. For the same compound, the growth in the test on HCC-2998 colon was 39.6%; with KM12 colon it was 31.2%.

Regarding `CCOC(=O)c1ccc(N2NC(=O)/C(=C/c3ccc([N+](=O)[O-])o3)C2=O)cc1`, the growth in the test on T-47D breast is 109%; in the test with BT-549 breast, 99.7%; with MDA-MB-435 melanoma, 109%; in the test with SW-620 colon, 106%; in the test with MCF7 breast it was 89.4%; in the test with HCT-116 colon, 82.2%. The growth is 103% in the test with HCC-2998 colon and 106% in the test with KM12 colon.

`Cc1cc(C)c(-c2c(C)cc(C)cc2CBr)c(CBr)c1`: the growth is 69.8% in the test with T-47D breast; 79.2% in the test on BT-549 breast; 77% in the test on MDA-MB-435 melanoma; 78.5% in the test with SW-620 colon; 67.1% with MCF7 breast; 49.4% in the test on HCT-116 colon. Further, the values for the growth in the test on HCC-2998 colon and with KM12 colon were 103% and 80.3%, respectively.

For the compound `CN(C)c1ccc(-c2cc(-c3ccc(Nc4nc(Nc5ccc(Cl)cc5)nc(Nc5ccc(Cl)cc5)n4)cc3)no2)cc1`, the growth was -4.43% (active) in the test with T-47D breast; 58.2% in the test with BT-549 breast; 9.44% (active) in the test with MDA-MB-435 melanoma; 53.6% in the test with SW-620 colon; 13.4% in the test on MCF7 breast; 31.3% in the test with HCT-116 colon. For the same compound, the growth is -5.58% (active) in the test with HCC-2998 colon and 28.5% in the test on KM12 colon.

Regarding `CN(C)CCNc1nc2ccccc2c2c1c1c(n2Cc2ccccc2)-c2ccccc2C1=O`, the growth in the test on T-47D breast is -41.2% (active); with BT-549 breast it was -86.8% (active); in the test on MDA-MB-435 melanoma, -65.1% (active); in the test on SW-620 colon it was -92.8% (active); in the test with MCF7 breast, -93.2% (active); in the test on HCT-116 colon it was -78.2% (active). Also, the growth with HCC-2998 colon was -91.3% (active); in the test with KM12 colon, -74.6% (active).

For `Oc1c(CN2CCCC2)cc(COCc2ccc(Br)cc2)c2cccnc12`, the growth was -7.63% (active) with T-47D breast; 14.9% with BT-549 breast; 24.1% in the test on MDA-MB-435 melanoma; 5.64% (active) with SW-620 colon; 11.7% in the test with MCF7 breast; 1.8% (active) in the test on HCT-116 colon. Besides, the growth is 21.5% with HCC-2998 colon and 20.6% in the test on KM12 colon.

Take `COCN1CCC2N(COC)CCC3N(COC)CCC1N23` (configuration not stated): the growth in the test on T-47D breast was 99.6%; in the test with BT-549 breast, 108%; with MDA-MB-435 melanoma it was 110%; in the test on SW-620 colon it was 114%; in the test on MCF7 breast, 99.4%; in the test on HCT-116 colon, 101%. Further, the growth in the test with HCC-2998 colon is 100%; in the test on KM12 colon, 106%.

As for `Cc1cc(NCc2cc(Nc3ccnc4cc(Cl)ccc34)ccc2F)nc(N2CCSCC2)n1`, the growth is -37.8% (active) with T-47D breast; 46.6% in the test with BT-549 breast; -70.4% (active) with MDA-MB-435 melanoma; -14.1% (active) in the test on SW-620 colon; 0.0561% (active) in the test with MCF7 breast; -29.1% (active) in the test on HCT-116 colon. In addition, the growth in the test with HCC-2998 colon was 3.4% (active); with KM12 colon, 14.9%.

For the compound `CC/C=C\C[C@H](O)C/C=C1/C(=O)C=C[C@@H]1C/C=C\CCCCO`, the growth was 21.6% in the test with T-47D breast; -8.67% (active) in the test with BT-549 breast; -5.88% (active) in the test with MDA-MB-435 melanoma; -12.4% (active) in the test on SW-620 colon; 13.3% with MCF7 breast; -64.6% (active) in the test with HCT-116 colon. In addition, the growth in the test with HCC-2998 colon is 6.24% (active); in the test on KM12 colon, -16.1% (active).

As to `CC(C)=C[C@@H]1c2c(c3ccccc3n(C)c2=O)O[C@H]2c3c(c4ccccc4n(C)c3=O)OC(C)(C)[C@@H]12`, the growth in the test on T-47D breast was 57.7%; in the test with BT-549 breast it was 54.7%; with MDA-MB-435 melanoma, 83.9%; with SW-620 colon, 89.9%; in the test with MCF7 breast it was 69.8%; in the test on HCT-116 colon, 81.6%. The growth was 82.7% in the test with HCC-2998 colon and 89.1% in the test on KM12 colon.

Consider `COc1cccc(-c2nn(-c3ccccc3)cc2-c2ccnc(NCCNC(=O)Nc3ccc(Cl)c(Cl)c3)c2)c1`, for which the growth with T-47D breast is 12.6%; in the test on BT-549 breast, -4.67% (active); in the test with MDA-MB-435 melanoma, -66.9% (active); with SW-620 colon, 18.3%; with MCF7 breast, 6.67% (active); in the test on HCT-116 colon, 0.717% (active). In addition, the growth in the test on HCC-2998 colon is -37.1% (active); in the test on KM12 colon, -33.8% (active).

As for `N#Cc1c(-c2ccccn2)[nH]c(=S)[nH]c1=O`, the growth in the test on T-47D breast was 94.4%; with BT-549 breast it was 102%; with MDA-MB-435 melanoma, 99.8%; in the test with SW-620 colon it was 105%; in the test on MCF7 breast it was 95.1%; with HCT-116 colon it was 94.8%. The growth in the test on HCC-2998 colon was 106%; in the test with KM12 colon it was 102%.

As for `O=C(c1ccccc1)N1N=C(c2ccccc2)CC1c1nnc2n(Cc3ccccc3)c(=O)c3c4c(sc3n12)CCCC4` (configuration not stated), the growth in the test on T-47D breast was 122%; with BT-549 breast it was 115%; with MDA-MB-435 melanoma, 97.9%; in the test on SW-620 colon it was 105%; in the test on MCF7 breast, 96.4%; in the test with HCT-116 colon, 95.1%. In addition, the growth in the test on HCC-2998 colon was 125%; with KM12 colon, 82.4%.
